Assay outcomes as filed in PubChem.
This excerpt belongs to a sample that is enriched for hits.
IDE exosite inh: exo-site inhibitors of human insulin-degrading enzyme; P14735; purified IDE, FL-6b probe fluorescence polarization; hits give low values; z-score at 20 µM; 17,000 compounds, 6.3% hits;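 active = z-score of -3 or lower, meaning strong loss of probe binding signal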;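 note: His-tagged human IDE residues 42-1019 made in E. coli with 30 nM FL-6b probe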
* = called active by the depositor.

SMILES | IDE exosite inh
CC(C)CC#Cc1ccc([C@H]2[C@H](CO)N3CCCCN(C(=O)Cc4ccccn4)C[C@@H]23)cc1 | 4.9
COc1cccc(-c2ccc([C@@H]3[C@H]4CN(C(=O)Cc5ccncc5)CCCCN4[C@H]3CO)cc2)c1 | -0.67
O=C([C@H]1N[C@H]2c3cccc(=O)n3C[C@H]2[C@@H]1CO)N1CCCCC1 | 0.87
C/C=C/c1ccc([C@@H]2[C@H]3CN(C(=O)Cc4cccnc4)CCCCN3[C@H]2CO)cc1 | 0.34
N#Cc1cccc(-c2ccc([C@@H]3[C@H](CO)N4CCCCN(C(=O)Cc5ccccc5)C[C@@H]34)cc2)c1 | 2.7
C/C=C/c1ccc(C2[C@@H]3CN(C(=O)CN(C)C)C[C@H]2N3)cc1 (some centres undefined) | 0.55
O=C(Cc1ccccn1)N1CCCCN2[C@H](CO)[C@@H](c3ccc(Br)cc3)[C@@H]2C1 | 1.7
CCCC#Cc1ccc([C@H]2[C@@H](CO)N3CCCCN(C(=O)Cc4ccccn4)C[C@H]23)cc1 | -1.4
CCCC#Cc1ccc([C@@H]2[C@@H](CO)N3CCCCN(C(=O)Cc4ccccn4)C[C@H]23)cc1 | 0.23
O=C(O)[C@@H]1[C@@H](CO)[C@@H]2Cn3c(ccc(C4=CCCCC4)c3=O)[C@H]1N2C(=O)Cc1ccccn1 | 0.84
CC(C)CC#Cc1ccc([C@@H]2[C@H](CO)N3CCCCN(C(=O)Cc4ccccn4)C[C@@H]23)cc1 | 3.5
COc1ccc(C#Cc2ccc([C@@H]3[C@@H](CO)N4CCCCN(C(=O)Cc5cccnc5)C[C@@H]34)cc2)cc1 | 2.7
O=C(Cc1cccnc1)N1CCCCN2[C@@H](CO)[C@H](c3ccc(/C=C/c4ccccc4)cc3)[C@@H]2C1 | -9.2*
COc1ccc(C#Cc2ccc([C@@H]3[C@@H](CO)N4CCCCN(C(=O)Cc5ccccc5)C[C@@H]34)cc2)cc1 | 1.5
O=C(Cc1ccccc1)N1CCCCN2[C@@H](CO)[C@H](c3ccc(-c4ccccc4)cc3)[C@@H]2C1 | -0.0073
O=C(Cc1ccccn1)N1CCCCN2[C@H](CO)[C@H](c3ccc(-c4ccccc4F)cc3)[C@@H]2C1 | -4.2*
COc1ccc(C#Cc2ccc([C@H]3[C@H]4CN(C(=O)Cc5cccnc5)CCCCN4[C@H]3CO)cc2)cc1 | -4*
O=C(Cc1ccccc1)N1CC2(C1)[C@H](c1ccccc1)[C@H](CO)N2Cc1cccc(Cl)c1 | -1.7
O=C(Cc1ccccn1)N1CCCCN2[C@H](CO)[C@H](c3ccc(Br)cc3)[C@@H]2C1 | 4.5
O=C(Cc1ccccn1)N1CCCCN2[C@H](CO)[C@H](c3ccc(-c4ccccc4)cc3)[C@H]2C1 | -4.7*
O=C(Cc1cccnc1)N1CCCCN2[C@H](C1)[C@@H](c1ccc(/C=C/c3ccccc3)cc1)[C@@H]2CO | -9.2*
CN(C)CC#Cc1ccc([C@@H]2[C@H]3CN(C(=O)Cc4ccccn4)CCCCN3[C@H]2CO)cc1 | 0.57
COc1ccc(C#Cc2ccc([C@@H]3[C@H]4CN(C(=O)Cc5cccnc5)CCCCN4[C@H]3CO)cc2)cc1 | 4.2
COc1ccc(C#Cc2ccc([C@H]3[C@H](CO)N4CCCCN(C(=O)Cc5cccnc5)C[C@@H]34)cc2)cc1 | -1.4
CC(C)CC#Cc1ccc([C@@H]2[C@@H](CO)N3CCCCN(C(=O)Cc4ccccn4)C[C@@H]23)cc1 | 5.1
O=C(Cc1ccccn1)N1CCCCN2[C@H](C1)[C@@H](c1ccc(C#Cc3ccccc3)cc1)[C@@H]2CO | -6.3*
